PubChem BioAssay
The source made the active and inactive calls.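 How the source made its calls: active means z-score of at least 1.8 in each of two replicates, scored against plate mean and spread of sample wells; inactive means the rest.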

Test: galactose survival enhancers in mitochondrial complex I cybrids – cell-based, galactose medium, ATP luminescence, primary screen (AID 1645843);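 further: positive z means more ATP and so rescue of galactose-driven cybrid death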
Settings: complex I mutant cybrid cells, 72 h, stronger effect = higher value

SMILES	z-score
CCCCNC(=O)[C@@H]1C[C@H](CN2CCOCC2)CN(CCc2ccccc2)C1	-0.965 (inactive)
Cc1ccc(S(=O)(=O)N2CCN3C(=O)[C@H](Cc4ccc(Cl)cc4)NC(=O)[C@H]3C2)cc1	-0.845 (inactive)
CC(C)N1C(=O)N(C)C2(CCN(Cc3ccc4c(c3)Cc3ccccc3-4)CC2)C1=O	0.225 (inactive)
Cc1ccc(-c2cc(C(=O)N3CCSCC3)cc(S(=O)(=O)N3CCOCC3)c2)s1	0.905 (inactive)
CC(C)C[C@@H]1NC(=O)[C@H]2CN(S(=O)(=O)c3cccc4ccccc34)CCN2C1=O	-0.92 (inactive)
CNS(=O)(=O)c1cc(NCc2cnc(C)[nH]2)cc(C(=O)Nc2ccc3c(c2)CCC3)c1	0.02 (inactive)
Cc1cc(-c2cc3c(n(C)c2=O)CCN(Cc2c(C)nc4sccn24)C3)ccc1F	0.27 (inactive)
Cc1csc(-c2cc(C(=O)NCCN3CCCCC3)cc(S(=O)(=O)N3CCOCC3)c2)c1	-0.485 (inactive)
CCN1CCN(C(=O)c2cc(-c3cc(C)cs3)cc(S(=O)(=O)N3CCOCC3)c2)CC1	2.05 (inactive)
COCCN1C(=O)N(C)C(=O)C12CCN(Cc1cnc(-c3ccccc3)s1)CC2	-0.285 (inactive)
O=C(NCC1CCCO1)[C@@H]1C[C@H](CN2CCOCC2)CN(Cc2ccc3ccccc3c2)C1 (some centres undefined)	0.17 (inactive)
CC(C)C[C@H]1C(=O)N2CCN(Cc3cnn(-c4ccccc4)c3)C[C@@H]2C(=O)N1C	-0.345 (inactive)
CCOC(=O)c1nn(CCC(F)(F)F)c2c1CN(C(=O)c1ccco1)CC2	-0.32 (inactive)
CCCCNC(=O)[C@@H]1C[C@H](CN2CCOCC2)CN(Cc2ccc3ccccc3c2)C1	-0.385 (inactive)
CCc1nc(CNc2cc(C(=O)N[C@H](C)c3ccc(OC)cc3)cc(S(=O)(=O)N(C)C)c2)c(C)[nH]1	0.08 (inactive)
CCc1nc(CNc2cc(C(=O)Nc3ccc4c(c3)CCC4)cc(S(=O)(=O)NC)c2)c(C)[nH]1	0.065 (inactive)
CN(C)c1ccc(/C=C/CN2CC(=O)N(CCCN3CCCC3=O)CC(O)C2)cc1 (centres undefined)	0.35 (inactive)
Cc1ccc(Cl)cc1NC(=O)N[C@H]1C[C@H]2C(=O)N[C@H](C(C)C)C(=O)N2C1	-0.745 (inactive)
COC1CN(Cc2cn(C)c3ccccc23)CC(=O)N(Cc2ccccc2)C1 (centres undefined)	0.47 (inactive)
CN(C)c1ncc(CN2CCc3c(cc(Cc4ccccc4)c(=O)n3Cc3ccc(F)cc3)C2)s1	-0.525 (inactive)

SMILES	z-score
COc1ccc(CN2C[C@@H](COc3cccc(C(F)(F)F)c3)C[C@@H](C(=O)NCC(C)C)C2)cc1OC	-1.45 (inactive)
Cc1noc(C)c1CC(=O)N1CCc2c(c(C(=O)N3CCOCC3)nn2CCCc2ccccc2)C1	-0.895 (inactive)
CC(C)/C=C/CNc1cc(C(=O)NCc2cn3ccccc3n2)cc(S(=O)(=O)NC(C)C)c1	-1.65 (inactive)
O=C1N[C@@H](COCc2ccccc2)C(=O)N2C[C@@H](NCc3cnn(-c4cccc(F)c4)c3)C[C@@H]12	-0.845 (inactive)
Cc1csc(-c2cc(C(=O)NCCC3CCCN3C)cc(S(=O)(=O)N3CCOCC3)c2)c1 (centres undefined)	-1.3 (inactive)
COc1ccccc1C(=O)N1CCN2C(=O)[C@H](CCCCN)NC(=O)[C@H]2C1	-0.735 (inactive)
Cc1ccn2cc(C(=O)N3CCc4c(cc(-c5ccc(OC(F)(F)F)cc5)c(=O)n4C)C3)nc2c1	1.4 (inactive)
Cn1c2c(cc(-c3ccc(OC(F)(F)F)cc3)c1=O)CN(C(=O)C1CC(=O)c3ccccc31)CC2 (centres undefined)	0.305 (inactive)
O=C1N[C@H](CO)C(=O)N2CCN(C(=O)c3ccc(F)cc3)C[C@H]12	-0.325 (inactive)
CC(C)N1CC(OCc2ccc(F)cc2)CN(C(=O)c2ccc(C#CC(C)(C)O)o2)CC1=O (centres undefined)	0.06 (inactive)
CN(C)C(=O)c1nn(Cc2ccccc2)c2c1CN(C(=O)C1CC(=O)Nc3ccccc31)CC2 (centres undefined)	0.725 (inactive)
COc1ccc(CNC(=O)c2cc(NCc3nc[nH]c3C)cc(S(=O)(=O)N3CCCC3)c2)cc1	0.755 (inactive)
Cc1ccc(-c2cc(C(=O)N3CCC[C@H]3CO)cc(S(=O)(=O)N3CCOCC3)c2)s1	-0.415 (inactive)
Cc1csc(-c2cc(C(=O)NCCCN3CCOCC3)cc(S(=O)(=O)N3CCOCC3)c2)c1	2.09 (inactive)
COc1ccc(CN2C[C@@H](CN3CCOCC3)C[C@@H](C(=O)NCC3CCCO3)C2)cc1OC (some centres undefined)	1.14 (inactive)
O=C(c1nn(Cc2ccncc2)c2c1CN(Cc1ccsc1)CC2)N1CCCC1	0.36 (inactive)
Cc1onc(-c2ccccc2)c1C(=O)N1CC(=O)N(Cc2ccccc2)CC(OCC2CC2)C1 (centres undefined)	-1.6 (inactive)
COc1ccc(C[C@@H]2NC(=O)[C@H]3CN(C(=O)Oc4ccc(Cl)cc4)CCN3C2=O)cc1	-1.58 (inactive)
CC(C)CNC(=O)[C@@H]1C[C@H](CN2CCOCC2)CN(Cc2nccn2C)C1	0.2 (inactive)
